MITF TRPM1 HTS: MITF TRPM1 promoter activation in melanoma cells. AID 588334. SK-MEL-5 TRPM1-promoter luciferase, 24 h; % of positive control, neutral wells = 0. actives 0.75% (n = 300,000). activation, % at 12.5 µM;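 active means mean activation of at least 80% with every replicate also reaching 80%; inconclusive means mean reaches 80% but some replicate falls short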;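 further: 0% = neutral control wells and 100% = parthenolide positive control wells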
esBAF inh: blocks esBAF chromatin remodeling in mouse ES cells | Bmi1-luciferase knock-in reporter, 24 h; 100% = twice the neutral-well signal | actives 2% (n = 350,000) | reporter increase, % at 12.5 µM; in the data active means activation above about 40%; inconclusive means no clear call, values can overlap the other calls;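 further: 0% = median of the plate's neutral control wells and 100% = double that signal; a rise in the Bmi1 reporter signal indicates esBAF inhibition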
HSF1 inhib: HSF1 inhibition. AID 2098. activity change, negative = inhibition, % at 7.5 µM (by protocol). NIH3T3-HGL HSE-luciferase, MG132-induced, luminescence 8 h; stronger effect = lower value. actives 0.77% (n = 300,000);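 active means more than half of replicate wells show activity change below -50%, luminescence cut by over half; inconclusive means some wells, but at most half, below -50%; inactive means no replicate well below -50%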;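 further: luciferase reports HSF-1 transcriptional activity via heat shock element; 0% = median of DMSO wells and -100% = zero luminescence signal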
HSF-1 act: increases HSF-1 driven luciferase reporter signal; activation, % at 9 µM; actives 1.7% (n = 300,000); AID 504408; NIH3T3-HGL HSF-1 luciferase reporter, MG132, 8 h; 100% = twice DMSO control signal;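 active means mean replicate activation of at least 50% with a set share of replicates each reaching 50%; inconclusive means only one of those two conditions met; inactive means mean below 50% and too few replicates reaching it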;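 further: 0% = median of the neutral control wells and 100% = twice that signal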
Wnt bcat act: activators of Wnt/beta-catenin signaling. Wnt/beta-catenin reporter cell assay, activator, plate reader. activation, % at 9.35 µM. actives 1.2% (n = 300,000). AID 743398; in the data active means activation above about 30%, passing the limit was not always enough; inconclusive means no clear call, values can overlap the other calls;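 further: 0% = neutral control wells and 100% = positive control wells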
* = called active by the depositor; ? = inconclusive; . = no result given. The list is not random: actives were taken first. Their share in the collection is about 3.9%.

SMILES	MITF TRPM1 HTS	esBAF inh	HSF1 inhib	HSF-1 act	Wnt bcat act
O=C(/C(=C(\[O-])c1ccccc1)[n+]1ccc2ccccc2c1)c1ccc(Cl)cc1	-10	.	-57*	-66	.
C[C@@H]1CCCCO[C@@H](CN(C)C(=O)c2ccncc2)[C@H](C)CN([C@H](C)CO)C(=O)c2cc(NS(=O)(=O)c3ccc(Cl)cc3)ccc2O1	.	2	.	.	.
CC1CCCCN1CC(=O)Nc1ccccc1Sc1ccccc1 (stereo unspecified)	4	.	-59*	-67	.
C[C@@H]1CN([C@H](C)CO)C(=O)c2cc(NS(=O)(=O)c3ccccc3)ccc2O[C@@H]1CN(C)CC1CCCCC1	.	-1	.	.	.
O=C(Nc1c(F)cccc1F)c1cnc(N2CCN(c3ccccn3)CC2)c2ccccc12	-28	-10	-14	-6	-3
C[C@H](CO)N1C[C@H](C)[C@@H](CN(C)C(=O)c2cnccn2)Oc2ncc(/C=C/c3ccccc3)cc2C1=O	.	-2	.	.	.
CC(=O)Nc1ccc(OS(=O)(=O)c2ccc(C)cc2C)cc1	16	.	-2	-2	-1
CO[C@H]1CN(C)C(=O)c2cc(NC(=O)C3CC3)ccc2OC[C@H](C)N(C(C)=O)C[C@H]1C	.	4	.	.	.
CCN(CC)C(=O)c1nc(-c2cccc3ccccc23)no1	.	70*	.	.	75*
Cc1noc(C)c1NC(=O)N(C)C[C@H]1Oc2c(NC(=O)c3nc4ccccc4s3)cccc2C(=O)N([C@H](C)CO)C[C@@H]1C	.	1	.	.	.
Cc1noc(C)c1S(=O)(=O)Nc1ccc2c(c1)C(=O)N([C@@H](C)CO)C[C@@H](C)[C@H](CN(C)Cc1ccccc1)OCCCC[C@H](C)O2	.	-5	.	.	.
Cc1nnsc1C(=O)NNC(=O)c1ccc(C(F)(F)F)cc1	7	18	1	1	9
Cc1noc(C)c1-c1ccc(C(=O)Nc2cccc(C(F)(F)F)c2)c2occc12	.	53*	.	.	-1
CC(=O)N1c2ccc(S(=O)(=O)N3CCC(C(=O)NCc4ccc(N(C)C)cc4)CC3)cc2CC1C (stereo unspecified)	1	-5	2	23	1
COc1ccc(-c2nc(C#N)c(N3CCCCCC3)o2)cc1	17	2	1	-2	.
CC(C)(O)C(=O)N/N=C\c1ccc(OC/C=C/c2ccccc2)cc1	105*	29	21	36	13
Cc1nn(C(C)(C)C)c(C)c1/C=N/OC(=O)Nc1ccc(Cl)c(Cl)c1	.	.	-95*	-96	0
CC(C)(C)C(=O)Nc1ccc(NC(=O)c2ccco2)nc1	-90	-83	-91*	-91	-13
O=C1NC2(CCCCC2)C(=O)N1/N=C/c1ccccc1Br	27	49*	.	.	-2
CN1C(=O)c2cc(NC(=O)Nc3ccc(F)cc3)ccc2OC[C@@H]2O[C@H](CC(=O)NC3CCC3)CC[C@@H]21	.	8	.	.	.
O=C(/C=C/c1cccc(O)c1)c1ccc(N2CCOCC2)cc1	18	33	61	74*	23
COCC(=O)N(C)C[C@H]1Oc2cc(-c3cccnc3)ccc2S(=O)(=O)N([C@H](C)CO)C[C@@H]1C	.	-3	.	.	.
Cn1cnc([N+](=O)[O-])c1S(=O)(=O)c1cccc(Cl)c1	-15	.	41	56*	-15
COc1cc2sc3ccc(C#Cc4ccc(N)cc4)cc3c(=O)c2cc1OC	9	1	3	-10	-5
O=C(NC(=S)Nc1cccnc1)c1cc2ccccc2o1	?	.	12	59*	10
O=C(COC(=O)c1ccccc1C(=O)c1ccccc1)NCCc1ccccc1	-5	-3	17	55*	-1
